From PubChem
In the library only some 1% were active in any assay of this set; here they are far more common.
TSHR antag: blocks TSH signaling through the human TSH receptor | TSHR-expressing cells, TSH-stimulated cAMP HTRF, 2 h; hits give low values | P16473 | actives 0.2% (n = 330,000) | AID 504810 | activity change, negative = inhibition, % at 11.5 µM;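 active means activity change below a set negative limit, meaning inhibition stronger than a set level, cut at about -70% in these data; inconclusive means activity change between two set negative limits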; further: on the % scale 0 is the no-effect control and ±100 the full control effect
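Cell-based HTRF cAMP assay; TSHR cells + compound, TSH EC80 (4nM final), 2 h, 37 deg C. Lysis with anti-cAMP cryptate and cAMP-d2, 30 min RT, read 665/620 nm.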
RXFP1 antag: blocks the human relaxin receptor RXFP1; Q9HBX9; HEK293-RXFP1, relaxin-stimulated cAMP HTRF, 30 min; hits give low values; activity change, negative = inhibition, % at 57.5 µM; actives 0.59% (n = 350,000); AID 1259400;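 active means activity change of -60% or lower, but not beyond a set lower limit; inconclusive means change between -60% and -40%, or beyond the set limit; inactive means change above -40%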; further: on the % scale 0 is the no-effect control and ±100 the full control effect
Target sequence (Q9HBX9 whole entry, looked up): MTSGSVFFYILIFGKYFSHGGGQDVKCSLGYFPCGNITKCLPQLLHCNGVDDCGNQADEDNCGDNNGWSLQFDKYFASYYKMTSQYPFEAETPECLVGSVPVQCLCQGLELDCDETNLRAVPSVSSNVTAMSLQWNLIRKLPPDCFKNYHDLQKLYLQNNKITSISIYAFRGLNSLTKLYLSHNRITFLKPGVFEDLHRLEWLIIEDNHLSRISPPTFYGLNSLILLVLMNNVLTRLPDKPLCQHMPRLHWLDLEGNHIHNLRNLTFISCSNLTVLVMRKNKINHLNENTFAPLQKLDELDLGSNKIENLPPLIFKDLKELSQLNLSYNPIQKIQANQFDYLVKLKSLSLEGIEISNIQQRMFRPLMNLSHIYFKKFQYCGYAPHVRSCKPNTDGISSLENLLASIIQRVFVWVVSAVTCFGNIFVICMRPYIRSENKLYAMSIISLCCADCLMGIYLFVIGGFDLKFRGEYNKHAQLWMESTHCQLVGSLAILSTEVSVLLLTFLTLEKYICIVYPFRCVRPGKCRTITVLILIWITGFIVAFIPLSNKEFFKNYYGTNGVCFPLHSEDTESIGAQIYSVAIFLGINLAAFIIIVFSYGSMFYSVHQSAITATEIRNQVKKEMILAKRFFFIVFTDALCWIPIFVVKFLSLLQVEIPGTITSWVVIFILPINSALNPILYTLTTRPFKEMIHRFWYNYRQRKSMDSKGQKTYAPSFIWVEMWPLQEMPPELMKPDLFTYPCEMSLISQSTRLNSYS
RXFP1 ag: activates the human relaxin receptor RXFP1. Q9HBX9. HEK293T-RXFP1 cAMP TR-FRET, 30 min; response scale: percent of porcine relaxin response, buffer zero. Potency, µM (top dose mostly 57.5 µM), without a hit: top-dose activation, hits mostly activators. actives 0.3% (n = 370,000). AID 2676; active means well fitted activation curve with a large enough effect; inconclusive means small, poorly fitted or top-dose-only effect; further: potency means the concentration at half of the fitted maximal effect; on the % scale 0 is the no-effect control and ±100 the full control effect; nearly all actives have a fitted effect of over 60% in size
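Agonist response is measured as cAMP accumulation in an RXFP1-transfected HEK293T line under PDE4 inhibition. Values are scaled between buffer-only and 29 nM porcine relaxin, and EC50s come from standard Hill equation fits.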
gsp ag: activates gsp, the McCune-Albright syndrome mutation; Potency, µM (series often up to 76.9 µM), for the others: at the highest dose activation (cAMP increase), most hits filed as activators; AID 624287; actives 0.13% (n = 340,000); gsp mutant cells, cAMP HTRF, 30 min; active means well fitted activation curve with a large enough effect; inconclusive means small, poorly fitted or top-dose-only effect, or another doubt; inactive means no such curve, though single readings can be large or run the other way; cell line not stated here;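 further: phosphodiesterase inhibitor Ro 20-1724 added with compounds to block cAMP breakdown; potency means the concentration at half of the fitted maximal effect; nearly all actives have a fitted effect of over 60% in size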
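Cells stably selected in G418 were plated at 2000/well, grown 16-24 hr, then given compounds in DMSO with the PDE inhibitor […] (300 uM solution added) for 30 min at 37C; cAMP was read by HTRF.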
gsp antag: gsp mutant antagonism. gsp-mutant cells, cAMP HTRF, 30 min. Potency, µM (doses to about 76.9 µM), inactives show top-dose activity change, negative = inhibition, actives largely listed as inhibitors. actives 0.4% (n = 340,000); calls by dose curve; cell line not stated here;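 further: intracellular cAMP measured with PDE inhibitor Ro 20-1724 present during compound exposure; potency means the concentration at half of the fitted maximal effect; on the % scale 0 is the no-effect control and ±100 the full control effect; nearly all actives have a fitted effect of over 65% in size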
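HTRF cAMP read-out (cAMP-d2 plus anti-cAMP antibody-K in lysis buffer, 30 min RT). Before lysis, cells are exposed to compounds with […] for 30 min at 37C in DPBS containing Ca/Mg, BSA and Tween 20.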
* hit, by the source's call; [ ] = another dose, or the depositor's remark.

Results for Cc1nnc(-c2ccc(Oc3ccc(Br)cc3)c([N+](=O)[O-])c2)o1 ?
TSHR antag: -5; RXFP1 antag: -7; RXFP1 ag: 0%; gsp ag: -19%; gsp antag: 50µM*

What do the screens show for `Cc1nc(SCC(=O)c2cccs2)c2oc3ccccc3c2n1`?
TSHR antag: -16; RXFP1 antag: 8; RXFP1 ag: 4%; gsp ag: inconclusive; gsp antag: 13%

Results for Cc1c(C(=O)N(C)c2ccccc2)sc2nc(-c3ccc(F)cc3)cn12 ?
RXFP1 antag: -30; RXFP1 ag: 4%

What do the screens show for `Cc1[nH]n(-c2ccccc2)c(=O)c1/C=C1\C=NN=C1c1ccccc1`?
TSHR antag: -17; RXFP1 antag: -110*; RXFP1 ag: 2%; gsp ag: -3%[15.4 µM]; gsp antag: inconclusive

How did COc1cc(C(=O)Nc2nc(-c3ccc(F)cc3)cs2)ccc1OCC(=O)N1CCOCC1 do in these assays?
TSHR antag: -3; RXFP1 antag: -25; RXFP1 ag: -2%; gsp ag: -8%; gsp antag: 35µM*

How did COc1ccccc1C(=O)NCCC(=O)Nc1ccc(OC(F)(F)F)cc1 do in these assays?
TSHR antag: -95*; RXFP1 antag: -5; RXFP1 ag: -5%; gsp ag: 21%[15.4 µM]; gsp antag: -27%

Results for Cc1nn(-c2ccc(F)cc2)c(Cl)c1/C=C(\CC(=O)O)c1nc2ccccc2s1 ?
TSHR antag: 1; RXFP1 antag: 4; RXFP1 ag: 0%; gsp ag: 26%; gsp antag: 40µM*

How did O=C(Nc1ccncc1)c1ccc2c(c1)C(=O)N(C1CCCCC1)C2=O do in these assays?
TSHR antag: -41; RXFP1 antag: -11; RXFP1 ag: 0%; gsp ag: -38%; gsp antag: 22µM*

How did COc1ccc(Br)cc1CC1C(=O)Nc2ccccc21 (stereo not given) do in these assays?
RXFP1 antag: -69*; RXFP1 ag: -1%

How did Cn1nc(-c2ccc(OCC(=O)Nc3ccccc3)cc2)c2ccccc2c1=O do in these assays?
TSHR antag: -10; RXFP1 antag: -20; RXFP1 ag: -2%; gsp ag: 25%; gsp antag: inconclusive

How did COCCNc1cnn(-c2ccccc2)c(=O)c1Cl do in these assays?
TSHR antag: -122*; RXFP1 antag: -3; RXFP1 ag: -2%; gsp ag: -17%; gsp antag: 4%

Results for Cc1nnc(NC(=O)CSCc2cc(=O)c3cc(Cl)ccc3[nH]2)s1 ?
RXFP1 antag: 0; RXFP1 ag: 0%

How did COc1ccc(OC)c(NC(=O)c2cn3c4c(ccc(Cl)c4c2=O)OC(C)C3)c1 (stereo not given) do in these assays?
RXFP1 antag: -11; RXFP1 ag: inconclusive

What do the screens show for `COc1ccc(-n2nc(C(=O)NCC(=O)NCCCN3CCN(C)CC3)c3ccccc3c2=O)cc1`?
TSHR antag: -100*; RXFP1 antag: 1; RXFP1 ag: 2%; gsp ag: -7%[15.4 µM]; gsp antag: 15%

How did CCOc1ccc(Nc2cc(C)nc3ccc(C)cc23)cc1 do in these assays?
RXFP1 antag: -31; gsp ag: -15%[15.4 µM]; gsp antag: inconclusive

Results for O=C(CCc1ccccc1)N1CCN(C(=O)CCc2ccccc2)CC1 ?
RXFP1 antag: -11; gsp ag: 5%; gsp antag: 4%

What do the screens show for `COc1ccc(OC)c(CNC(=O)C(C)n2c(C)c3cnn(-c4ccccc4)c(=O)c3c2C)c1` (stereo not given)?
RXFP1 antag: 7; RXFP1 ag: -1%

What do the screens show for `COc1ccc(CN2C(=O)c3cccnc3C2=O)cc1S(=O)(=O)NCc1ccc(C)o1`?
TSHR antag: 7; RXFP1 antag: 21; RXFP1 ag: 16µM*; gsp ag: inconclusive; gsp antag: 7%

What do the screens show for `Clc1ccccc1C(c1ccccc1)(c1ccccc1)n1ccnc1`?
TSHR antag: -14; RXFP1 antag: -94*; RXFP1 ag: 1%; gsp antag: inconclusive

How did Cc1ccc(OCc2nnc(NC(=O)c3cccnc3)s2)cc1 do in these assays?
TSHR antag: -42; RXFP1 antag: -2; RXFP1 ag: 0%; gsp ag: -1%; gsp antag: 7.9µM*

Results for COc1ccc2c(c1)CC(C(=O)NCCCN1CCN(c3cccc(Cl)c3)CC1)CO2 (stereo not given) ?
RXFP1 antag: -12; RXFP1 ag: 0%

What do the screens show for `COc1ccc(-c2cc(C(C)=O)c(C)n2CCC(=O)Nc2ccc(C)cc2Cl)cc1`?
RXFP1 antag: -12; RXFP1 ag: -1%
